Reference: PubChem BioAssay (EPA / NIEHS)
Results filed as inconclusive are left out. Calls of active or inactive are those of the source. The calls were made as follows, unless noted: active = hit-call score of the fitted dose curve at least 0.9, where 1 is the maximum; inconclusive = response in the unintended direction; inactive = score below 0.9.

Legend:
[1] = ATG_XTT_Cytotoxicity_XSP2: Cytotoxicity Assessment in the Attagene TRANS-FACTORIAL Multi-Species (XSP2) HepG2 Assay (AID 2283837)
Method in brief: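 XTT-based cell number read-out in human HepG2 liver cells carrying transfected reporter units, measured 24 h after chemical dosing. Activity is signal loss versus DMSO baseline.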

[2] = molecular target: human Thyroid hormone Receptor alpha (TRa), THRA (gene 7067) (UniProt P10827); experiment: ATG_hTRa_XSP2: Attagene TRANS-FACTORIAL Multi-Species (XSP2) HepG2 Assay for human Thyroid hormone Receptor alpha (TRa) (AID 2283838)
Sequence of human Thyroid hormone Receptor alpha (TRa), THRA (gene 7067) (P10827 whole entry, looked up, the tested form may be a part): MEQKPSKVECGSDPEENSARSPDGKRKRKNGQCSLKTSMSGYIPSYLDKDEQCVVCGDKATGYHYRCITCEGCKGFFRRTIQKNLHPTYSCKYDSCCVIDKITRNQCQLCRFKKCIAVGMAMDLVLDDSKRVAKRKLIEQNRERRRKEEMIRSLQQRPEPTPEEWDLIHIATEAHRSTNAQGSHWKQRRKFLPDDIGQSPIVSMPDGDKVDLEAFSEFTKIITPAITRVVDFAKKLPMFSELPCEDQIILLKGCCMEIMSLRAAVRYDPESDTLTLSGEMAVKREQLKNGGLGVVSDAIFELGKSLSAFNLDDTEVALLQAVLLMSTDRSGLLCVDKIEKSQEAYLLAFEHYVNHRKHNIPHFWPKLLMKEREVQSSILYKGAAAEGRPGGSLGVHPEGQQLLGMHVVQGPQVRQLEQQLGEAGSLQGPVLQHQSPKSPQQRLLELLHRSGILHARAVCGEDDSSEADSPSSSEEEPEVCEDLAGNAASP
Method in brief: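 Reporter transcripts were read by RT-PCR with fluorescent primer extension, HpaI digestion and capillary electrophoresis. These came from HepG2 cells carrying multiplexed TRa-Gal4 TRANS constructs, harvested 24 hours after dosing. The medium also held 6-alpha-fluorotestosterone (3 nM) and norgestrel (1.5 nM), and increases were fitted against DMSO.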

[3] = molecular target: frog Thyroid hormone Receptor alpha (TRa), thra-a (gene 397942) (UniProt P15204); experiment: ATG_frTRa_XSP2: Attagene TRANS-FACTORIAL Multi-Species (XSP2) HepG2 Assay for frog Thyroid hormone Receptor alpha (TRa) (AID 2283839)
Sequence of frog Thyroid hormone Receptor alpha (TRa), thra-a (gene 397942) (P15204 whole entry, looked up, the tested form may be a part): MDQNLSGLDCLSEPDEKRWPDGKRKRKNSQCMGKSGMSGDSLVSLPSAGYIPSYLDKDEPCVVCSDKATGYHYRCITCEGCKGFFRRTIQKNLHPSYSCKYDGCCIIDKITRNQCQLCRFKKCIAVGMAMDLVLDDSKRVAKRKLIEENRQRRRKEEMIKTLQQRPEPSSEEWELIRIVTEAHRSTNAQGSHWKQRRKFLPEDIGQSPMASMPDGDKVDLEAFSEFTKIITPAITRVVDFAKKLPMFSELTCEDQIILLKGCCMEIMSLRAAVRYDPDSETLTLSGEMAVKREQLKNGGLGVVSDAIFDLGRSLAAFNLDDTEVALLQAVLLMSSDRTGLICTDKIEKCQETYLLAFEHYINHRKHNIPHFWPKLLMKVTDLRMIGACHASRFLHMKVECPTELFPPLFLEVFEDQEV
Method in brief: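 Chimeric frog TRα-GAL4 activity in human liver cells measures reporter transcript induction 24 h post-dose. Detection uses RT-PCR, HpaI-digested labelled products and fluorescence capillary electrophoresis; DMSO serves as negative control.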

[4] = molecular target: human Thyroid hormone Receptor beta (TRb), THRB (gene 7068) (UniProt P10828); experiment: ATG_hTRb_XSP2: Attagene TRANS-FACTORIAL Multi-Species (XSP2) HepG2 Assay for human Thyroid hormone Receptor beta (TRb) (AID 2283840);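 also: actives raise reporter mRNA so potency reflects agonist-like gain of signal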
Sequence of human Thyroid hormone Receptor beta (TRb), THRB (gene 7068) (P10828 whole entry, looked up): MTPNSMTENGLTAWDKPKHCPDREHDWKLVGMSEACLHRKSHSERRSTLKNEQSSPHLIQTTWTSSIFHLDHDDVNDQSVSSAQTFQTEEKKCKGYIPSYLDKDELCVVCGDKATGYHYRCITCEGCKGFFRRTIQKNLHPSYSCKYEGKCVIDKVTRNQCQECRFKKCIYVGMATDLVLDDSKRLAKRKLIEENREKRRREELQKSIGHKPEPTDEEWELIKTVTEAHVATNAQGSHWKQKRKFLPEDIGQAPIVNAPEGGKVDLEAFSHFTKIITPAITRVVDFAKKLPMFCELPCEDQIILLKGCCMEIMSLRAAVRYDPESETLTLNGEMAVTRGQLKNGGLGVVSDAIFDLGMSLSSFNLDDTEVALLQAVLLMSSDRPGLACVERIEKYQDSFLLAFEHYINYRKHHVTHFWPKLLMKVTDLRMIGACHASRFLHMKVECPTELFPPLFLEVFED
Method in brief: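 Gain-of-signal reporter transcription, referenced to DMSO, was measured in transiently transfected HepG2 after 24 h exposure; labeled RT-PCR products were resolved by capillary electrophoresis. Assay medium included 3 nM 6-alpha-fluorotestosterone and 1.5 nM norgestrel.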

[5] = CPHEA_Stoker_NIS_Cytotoxicity: Cytotoxicity Assessment for CPHEA's Radioactive Iodide Uptake (RAIU) Assay for Sodium/Iodide Symporter (NIS) Inhibition, Stoker and Laws Labs (AID 2283897)
Method in brief: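 hNIS-HEK293T-EPA human kidney cells were exposed for 2 hours at room temperature to test chemicals (0.001–100uM, 0.5% final DMSO) in HEPES-buffered HBSS, pH 7.4. Viability was read as ATP content by luciferase bioluminescence, loss of signal versus DMSO.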

[6] = system: Sodium/Iodide Symporter (NIS), SLC5A5 (gene 6528); experiment: CPHEA_Stoker_NIS_Inhibition_RAIU: CPHEA's Radioactive Iodide Uptake (RAIU) Assay for Sodium/Iodide Symporter (NIS) Inhibition, Stoker and Laws Labs (AID 2283841)
Method in brief: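 HEK293T cells stably expressing human NIS (hNIS-HEK293T-EPA) were exposed to test chemicals at 0.001–100uM (0.5% final DMSO) with 125I at a final 329pM in HBSS/10mM HEPES pH 7.4. After 2 hours at room temperature and ice-cold washes, intracellular 125I was counted as CPM and normalized to DMSO wells.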

[7] = CEETOX_H295R_11DCORT_noMTC: CeeTox H295R High-throughput Steroidogenesis Assay for 11-Deoxycortisol (11DCORT), maximum tolerated concentration (MTC) filtered results only (AID 2283911; active = hit-call score of the fitted dose curve at least 0.9, where 1 is the maximum; inactive = score below 0.9); details: actives raise or lower the signal
Method in brief: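 Forskolin-primed (10 uM, 48 h) H295R adrenal cells are dosed for 48 h at 0.1% DMSO; medium 11-deoxycortisol is quantified by LC-MS/MS against a 7-point standard curve, with activity fitted in both directions versus DMSO.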

[8] = CEETOX_H295R_OHPREG_noMTC: CeeTox H295R High-throughput Steroidogenesis Assay for OH-Pregnenolone (OHPREG), maximum tolerated concentration (MTC) filtered results only (AID 2283912; active = hit-call score of the fitted dose curve at least 0.9, where 1 is the maximum; inactive = score below 0.9); details: actives raise or lower the signal
Method in brief: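 Medium 17alpha-hydroxypregnenolone quantified by reverse-phase HPLC-MS/MS after 48 h chemical exposure of forskolin-prestimulated (10 uM, 48 h) H295R, 0.1% DMSO final. Fitting bidirectional relative to DMSO; no maximum-tolerated-concentration filtering applied.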

[9] = CEETOX_H295R_OHPROG_noMTC: CeeTox H295R High-throughput Steroidogenesis Assay for OH-Progesterone (OHPROG), maximum tolerated concentration (MTC) filtered results only (AID 2283914; active = hit-call score of the fitted dose curve at least 0.9, where 1 is the maximum; inactive = score below 0.9); details: actives raise or lower the signal
Method in brief: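 After 48 h forskolin (10 uM) prestimulation, H295R adrenal cells received test chemical in 0.1% DMSO for 48 h. Medium 17alpha-hydroxyprogesterone was MTBE-extracted and measured by HPLC-MS/MS; gain or loss relative to DMSO, no MTT-based MTC filtering.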

[10] = CEETOX_H295R_CORTISOL_noMTC: CeeTox H295R High-throughput Steroidogenesis Assay for Cortisol, maximum tolerated concentration (MTC) filtered results only (AID 2283916; active = hit-call score of the fitted dose curve at least 0.9, where 1 is the maximum; inactive = score below 0.9); details: actives raise or lower the signal
Method in brief: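 Cortisol secretion measured by LC-MS/MS after 48 h chemical treatment (final 0.1% DMSO) of forskolin-primed (10 uM, 48 h) H295R cells; gain or loss fitted relative to DMSO, without maximum-tolerated-concentration filtering.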

[11] = CEETOX_H295R_CORTIC_noMTC: CeeTox H295R High-throughput Steroidogenesis Assay for Corticosterone (CORTIC), maximum tolerated concentration (MTC) filtered results only (AID 2283917; active = hit-call score of the fitted dose curve at least 0.9, where 1 is the maximum; inactive = score below 0.9); details: actives raise or lower the signal
Method in brief: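 Human adrenal H295R cells were prestimulated 48 h with 10 uM forskolin, then exposed 48 h to chemical in 0.1% DMSO. Medium corticosterone was MTBE-extracted and quantified by HPLC-MS/MS; bidirectional fits versus DMSO, concentrations not MTC-filtered.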

[12] = CEETOX_H295R_DOC_noMTC: CeeTox H295R High-throughput Steroidogenesis Assay for DOC, maximum tolerated concentration (MTC) filtered results only (AID 2283918; active = hit-call score of the fitted dose curve at least 0.9, where 1 is the maximum; inactive = score below 0.9); details: actives raise or lower the signal
Method in brief: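 11-Deoxycorticosterone secreted by human adrenal H295R cells quantified by HPLC-MS/MS after 48 h chemical exposure (0.1% DMSO), following 48 h 10 uM forskolin prestimulation. Concentrations not filtered by MTT-derived MTC; bidirectional fitting.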

[13] = CEETOX_H295R_ESTRADIOL_noMTC: CeeTox H295R High-throughput Steroidogenesis Assay for Estradiol, maximum tolerated concentration (MTC) filtered results only (AID 2283919; active = hit-call score of the fitted dose curve at least 0.9, where 1 is the maximum; inactive = score below 0.9); details: actives raise or lower the signal
Method in brief: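 Readout: dansyl-derivatized estradiol quantified by LC-MS/MS in medium from H295R cells dosed 48 h (0.1% DMSO) following 48 h forskolin (10 uM) prestimulation. Gain or loss of signal fitted against DMSO; no MTC filtering applied.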

[14] = CEETOX_H295R_PROG_noMTC: CeeTox H295R High-throughput Steroidogenesis Assay for Progesterone (PROG), maximum tolerated concentration (MTC) filtered results only (AID 2283920; active = hit-call score of the fitted dose curve at least 0.9, where 1 is the maximum; inactive = score below 0.9); details: actives raise or lower the signal
Method in brief: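 Progesterone secreted into medium was measured by HPLC-MS/MS after MTBE extraction, following 48 h chemical exposure (0.1% DMSO) of forskolin-prestimulated (10 uM, 48 h) H295R adrenal cells. Gain or loss fitted against DMSO; no MTC filtering.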

[15] = CEETOX_H295R_ESTRONE_noMTC: CeeTox H295R High-throughput Steroidogenesis Assay for Estrone, maximum tolerated concentration (MTC) filtered results only (AID 2283921; active = hit-call score of the fitted dose curve at least 0.9, where 1 is the maximum; inactive = score below 0.9); details: actives raise or lower the signal
Method in brief: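 Estrone in spent medium, quantified by tandem MS following dansyl chloride derivatization, after 48 h chemical exposure (0.1% DMSO) of forskolin-prestimulated (10 uM, 48 h) H295R cells; concentrations not MTC-filtered, bidirectional fit against DMSO.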

PGR (gene 5241) [16] = molecular target: PGR (gene 5241) (UniProt P06401); experiment: TOX21_PR_BLA_Followup_Antagonist_ratio: Tox21 HEK293 Progesterone Receptor (PR) Antagonism Beta-lactamase Follow-Up Assay, Ratio (AID 2283934);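 also: PR-UAS-bla HEK293T cells stimulated with 1 nM R5020 agonist for 16 hr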
Sequence of PGR (gene 5241) (P06401 whole entry, looked up): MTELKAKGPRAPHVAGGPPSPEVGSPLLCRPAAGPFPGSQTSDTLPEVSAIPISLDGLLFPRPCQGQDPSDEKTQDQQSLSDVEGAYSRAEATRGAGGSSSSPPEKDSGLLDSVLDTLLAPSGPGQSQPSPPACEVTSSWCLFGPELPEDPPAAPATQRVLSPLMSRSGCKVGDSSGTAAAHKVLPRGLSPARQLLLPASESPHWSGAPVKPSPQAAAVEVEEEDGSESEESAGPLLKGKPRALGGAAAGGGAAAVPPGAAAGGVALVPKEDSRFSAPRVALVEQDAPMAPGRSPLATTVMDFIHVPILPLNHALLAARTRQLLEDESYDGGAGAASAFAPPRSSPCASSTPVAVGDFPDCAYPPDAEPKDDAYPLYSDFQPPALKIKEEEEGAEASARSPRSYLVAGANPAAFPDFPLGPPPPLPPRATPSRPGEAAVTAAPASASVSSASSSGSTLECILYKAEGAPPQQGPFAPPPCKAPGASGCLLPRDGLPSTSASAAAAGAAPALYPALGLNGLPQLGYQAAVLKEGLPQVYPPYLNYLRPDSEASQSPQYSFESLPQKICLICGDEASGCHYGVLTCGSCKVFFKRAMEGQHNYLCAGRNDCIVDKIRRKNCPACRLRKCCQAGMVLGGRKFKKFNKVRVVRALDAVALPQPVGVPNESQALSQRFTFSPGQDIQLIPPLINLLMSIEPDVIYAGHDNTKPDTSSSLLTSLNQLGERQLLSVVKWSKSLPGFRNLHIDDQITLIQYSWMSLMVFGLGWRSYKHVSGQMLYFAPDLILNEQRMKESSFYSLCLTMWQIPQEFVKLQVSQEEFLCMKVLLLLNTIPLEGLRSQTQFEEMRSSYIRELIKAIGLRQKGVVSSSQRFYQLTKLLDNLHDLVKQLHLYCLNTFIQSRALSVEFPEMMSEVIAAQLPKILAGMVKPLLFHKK
Method in brief: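 Readout is the blue/green (ch2/ch1) substrate cleavage ratio after 2 hours at room temperature, following 16 hr co-treatment of PR-bla HEK293T cells with compound and 1nM promegestone. Multiplexed CellTiter-Glo viability flags cytotoxicity; DMSO baseline.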

[17] = TOX21_PR_BLA_Followup_Agonist_viability: Viability Assessment in the Tox21 HEK293 Progesterone Receptor (PR) Agonism Beta-lactamase Follow-Up Assay (AID 2283935);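 also: signal loss means lower viability so actives are cytotoxic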
Method in brief: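 Run multiplexed with the beta-lactamase FRET read, this endpoint measures ATP by CellTiter-Glo luminescence (30 min, room temperature). PR-UAS-bla HEK293T cells received compound 6 hr after plating and were then incubated 16 hr at 37C in 2% stripped serum.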

[18] = TOX21_PR_BLA_Followup_Antagonist_viability: Viability Assessment in the Tox21 HEK293 Progesterone Receptor (PR) Antagonism Beta-lactamase Follow-Up Assay (AID 2283936);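 also: cells exposed to compound with R5020 agonist for 16 h; hits lower the luminescence signal meaning cytotoxicity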
Method in brief: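 PR-UAS-bla HEK293T cells in medium with 2% charcoal-stripped FBS were treated with compounds plus R5020 for 16 hr at 37C. After the beta-lactamase read, CellTiter-Glo was added to the same wells and luminescence read after 30 min at room temperature.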

PGR (gene 5241) [19] = molecular target: PGR (gene 5241) (UniProt P06401); experiment: TOX21_PR_LUC_Followup_Antagonist: Tox21 HEK293 Progesterone Receptor (PR) Antagonism Luciferase Follow-Up Assay (AID 2283938);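 also: curve fitted upward as signal gain over DMSO baseline despite antagonist label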
Method in brief: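 Luciferase reporter in HEK293-PR-A-luc cells: 16 h compound treatment at 37C, ONE-Glo luminescence detection, DMSO as negative control and baseline.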

PGR (gene 5241) [20] = molecular target: PGR (gene 5241) (UniProt P06401); experiment: TOX21_PR_LUC_Followup_Agonist: Tox21 HEK293 Progesterone Receptor (PR) Agonism Luciferase Follow-Up Assay (AID 2283937; active = hit-call score of the fitted dose curve at least 0.9, where 1 is the maximum; inactive = score below 0.9)
Method in brief: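 Agonism scored as luciferase induction over DMSO, read by ONE-Glo after 30 min at RT. Compounds were incubated 16 h at 37C on HEK293-PR-A-luc cells (3,000/well, pre-plated 5 h) previously grown 5 days in charcoal-stripped serum.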

Measured: AC50

c1ccc2c(c1)-c1cccc3cccc-2c13
inactive: [1] | [2] | [3] | [4]

CC(C)(C)C(O)(CCc1ccc(Cl)cc1)Cn1cncn1 (stereo not drawn)
inactive: [1] | [2] | [4] | [5]

Cc1cccc(N)c1N
inactive: [6] | [5]

CC(C)COC(=O)c1ccccc1C(=O)OCC(C)C
inactive: [5] | [7] | [8] | [9] | [10] | [11] | [12] | [13] | [14] | [15]

COP(=S)(OC)SCN1C(=O)c2ccccc2C1=O
inactive: [5]

CCCCCOC(=O)c1ccccc1C(=O)OCCCCC
not listed: [1] | [2] | [6] | PGR (gene 5241) [16] | [17] | [18] | PGR (gene 5241) [19] | PGR (gene 5241) [20]
inactive: all other assays above

ClC1=C(Cl)C2(Cl)C3C(Cl)C=CC3C1(Cl)C2(Cl)Cl (stereo not drawn)
inactive: [6] | [5]

ClC1=C(Cl)[C@]2(Cl)[C@H]3[C@H]([C@@H]4C=C[C@H]3C4)[C@@]1(Cl)C2(Cl)Cl
active: PGR (gene 5241) [16] 46.1 µM | [17] 62.6 µM | PGR (gene 5241) [19] 46.1 µM
inactive: [6] | [5] | [18]

O=[N+]([O-])c1ccc(Oc2ccc(Cl)cc2Cl)cc1
inactive: [1] | [2] | [3] | [4] | [6] | [5] | [17] | PGR (gene 5241) [19]
active: PGR (gene 5241) [16] 20.6 µM

C[C@]12C=CC3=C4CCC(=O)C=C4CC[C@H]3[C@@H]1CC[C@@H]2O
active: [4] 0.0256 µM | PGR (gene 5241) [20] 0.00268 µM
inactive: PGR (gene 5241) [16] | [17] | [18] | PGR (gene 5241) [19]

Cc1cc(N=Nc2ccccc2C)ccc1N
inactive: [6] | [5]
